Data: PubChem BioAssay (NCATS)
Records with an inconclusive call do not appear. Active and inactive are the calls of the source. Unless noted, the call rests on the fitted dose curve; in most records, active means well fitted curve in either direction with a large enough effect (not every such curve was filed as active); inconclusive means small, poorly fitted or top-dose-only effect, or another doubt; inactive means flat fitted curve, though single readings scatter.

Assays:
[1] = molecular target: Lysosomal acid glucosylceramidase (Homo sapiens) (UniProt P04062); assay: Glucocerebrosidase-p2 (AID 348; in the data active means potency below about 10 µM; further: potency means the concentration at half of the fitted maximal effect); conditions: purified GBA, blue fluorogenic substrate, 40 min
In short: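 Normal human glucocerebrosidase (0.2 nM) with blue fluorogenic substrate (80 uM final) in citrate/phosphate pH 5.9 with 10mM sodium taurocholate, 0.01% tween-20; 40 min RT, NaOH/glycine stop; fluorescence Ex 365/Em 440; AC50 from a titration from 0.6 nM upwards.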

[2] = AP1 Signaling Pathway (AID 357); conditions: ME-180 AP-1-bla reporter, EGF-induced, beta-lactamase ratio, 5 h; at 7.69 µM (top of the series) unless noted;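 further: ME-180 reporter cells stimulated with EGF at its EC50 level; on the % scale 0 is the no-effect control and ±100 the full control effect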
In short: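 In this screen, ME-180 cells in Opti-MEM with 0.5% dialyzed FBS received EC50 EGF and compound titrations for 5 h. AP-1 reporter beta-lactamase was detected via CCF4 ratio, giving AC50 for positive and negative modulators.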

[3] = molecular target: Cytochrome P450 1A2 (Homo sapiens) (UniProt P05177); assay: p450-cyp1a2 (AID 410; calls by dose curve; further: potency means the concentration at half of the fitted maximal effect;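 on activity change, negative = inhibition: -100% = full effect of reference inhibitor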); conditions: recombinant CYP1A2, luciferin-ME demethylation, luminescence; series mostly up to 57 µM
In short: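 20nM CYP1A2, 100uM Luciferin-ME (=Km), 100mM KPO4; cpd 10 min RT; +NADPH regen, 60 min RT; stop/detect 20 min; luminescence. Normalized to furafylline 57 uM = full inhibition.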

[4] = NFAT Signaling Pathway (AID 444); conditions: Jurkat NFAT-bla M1, carbachol, beta-lactamase ratio, 5 h; at 7.69 µM (top of the series) unless noted;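 further: carbachol stimulus at about its EC50 of 1 µM final; on the % scale 0 is the no-effect control and ±100 the full control effect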
In short: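 Read-out: CCF4 FRET ratio (460 nm/530 nm) after 1 h RT dye loading, used for %activity and AC50 from titration series. Cells: Jurkat NFAT-β-lactamase/M1 line, treated with compound plus 1 uM carbachol for 5 h, 37 °C.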

[5] = Stat Signaling Pathway (AID 446); conditions: ME-180 SIE beta-lactamase reporter, IL-6 stimulated, 5 h; at 7.69 µM (top of the series) unless noted;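 further: ME-180 cervical cancer cells given 40 pM IL-6 alongside compound; SIE-controlled beta-lactamase reporter measured as 460/530 nm FRET emission ratio; on the % scale 0 is the no-effect control and ±100 the full control effect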
In short: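 Normalization used AC90 stimulation (300 pM IL-6) and AC90 inhibition (125 nM pan-JAK inhibitor at 40 pM IL-6). The underlying signal is SIE-driven beta-lactamase in ME-180 cells after 5 h IL-6 exposure with compound.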

[6] = molecular target: Glucocorticoid receptor (Homo sapiens) (UniProt P04150); assay: GR-EFC Redistribution (AID 451; calls by dose curve; further: potency means the concentration at half of the fitted maximal effect); conditions: CHO-K1 GR-EFC translocation, beta-gal luminescence, 2 h
In short: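 Translocation of GR-ED fusion to nuclear EA restores b-gal, read by luminescence after 1 h room-temperature detection. Engineered CHO-K1 biosensor cells, 1,000/well, exposed 2 h at 37 C to titrations up to 46 uM final.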

[7] = molecular target: Mitogen-activated protein kinase 10 (Mus musculus) (UniProt Q61831); assay: JNK3 AlphaScreen Assay (AID 530); conditions: JNK3 lysate, c-Jun phosphorylation; series mostly up to 57.1 µM;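 further: kinase came from lysate of stimulated human HepG2 cells; signal reports phosphorylation of biotinylated GST-cJun 1-79 at Ser73 with 10 µM ATP; on the % scale 0 is the no-effect control and ±100 the full control effect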
In short: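 Kinase buffer: 20 mM Tris-HCl pH 7.6, 10 mM MgCl2, 1 mM DTT, 0.1 mM Na3VO4, 0.01% Tween-20; ATP 10 uM. Substrate biotin-GST-cJun(1-79), enzyme from activated HepG2 lysates. Detection by Ser73 phospho-antibody AlphaScreen.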

[8] = molecular target: 3',5'-cyclic-AMP phosphodiesterase 4B (Homo sapiens) (UniProt Q07343); assay: qHTS Assay for Inhibitors of PDE-IV (AID 607; active means well fitted activation curve with a large enough effect in the main read-out, with a control signal flat, not every such curve was filed as active; further: % of control where 0% means no effect); conditions: HEK293 ACTOne CNG channel cells, membrane potential fluorescence; series mostly up to 22.9 µM
In short: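 HEK293 ACTOne cells with CNG channel (1000/well), endogenous PDE4; membrane potential dye, compounds up to 22.9 uM final. Fluorescence Ex 535/Em 590; RO 20-1724 (100 uM final) as reference.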

[9] = molecular target: Cytochrome P450 2D6 (Homo sapiens) (UniProt P10635); assay: qHTS Assay for Inhibitors and Substrates of Cytochrome P450 2D6 (AID 891; active means well fitted curve in the direction sought with a large enough effect; an effect the other way counts as inactive or inconclusive; further: potency means the concentration at half of the fitted maximal effect; nearly all actives have a fitted effect of over 60% in size); conditions: recombinant CYP2D6, luciferin-ME EGE luminescence; series mostly up to 57.1 µM
In short: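 Luminescent read-out of luciferin formed by 5 nM human CYP2D6 demethylating 30 uM Luciferin-ME EGE (Km level) over 60 min at room temperature after NADPH regeneration addition. Data normalized to full inhibition by 1.43 uM quinidine.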

[10] = qHTS Assay for Identification of Small Molecule Agonists for Hypoxia Response Element Signaling Pathway (AID 914; active means well fitted activation curve with a large enough effect in the signal ratio, with a control signal flat, not every such curve was filed as active; the % refers to the signal ratio; further: % of control where 0% means no effect); conditions: ME-180 (cervical carcinoma) HRE-bla reporter, beta-lactamase ratio, CoCl2, 17 h; activation: stronger effect = higher value
In short: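 Read-out: CCF4 FRET ratio of 460nm to 530nm emission (excitation 405nm) after 2.5 hours at room temperature, taken from HRE-bla ME-180 cells that had been exposed to compound and EC50 CoCl2 for 17 hours.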

[11] = qHTS Assay for Lipid Storage Modulators (AID 1519; calls by dose curve); conditions: Drosophila S3 cells, BODIPY lipid droplet/cell ratio, laser cytometry, cells loaded with oleic acid; for activity change, negative = inhibition: at 57.5 µM (top of the series)
In short: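 Cells seeded at 5,000 per well were treated with compounds over a concentration series and loaded with oleic acid (400 uM, as added). Lipid droplet fluorescence (488 nm excitation, 500-530 nm channel) was read by laser-scanning cytometry and normalized to 20 uM Triacsin C.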

[12] = Primary qHTS for small molecule stabilizers of the endoplasmic reticulum resident proteome: Secreted ER Calcium Modulated Protein (SERCaMP) assay (AID 1508630; active means well fitted curve in the direction sought with a large enough effect; an effect the other way counts as inactive or inconclusive; further: on the % scale 0 is the no-effect control and ±100 the full control effect); conditions: SH-SY5Y GLuc-SERCaMP (Gaussia luciferase released on ER calcium loss) secretion, thapsigargin, luminescence; series mostly up to 38.4 µM
In short: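 The SH-SY5Y reporter protocol was run at 3 concentrations up to 38.3 uM (primary) or 11 concentrations (follow-up): 16 h compound, 100 nM thapsigargin for 4 h, then extracellular luciferase luminescence.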

[13] = molecular target: Cytochrome P450 3A4 (Homo sapiens) (UniProt P08684); assay: qHTS Assay for Activators of Cytochrome P450 3A4 (AID 885; active means well fitted curve in the direction sought with a large enough effect; an effect the other way counts as inactive or inconclusive; further: nearly all actives have a fitted effect of over 65% in size); conditions: recombinant CYP3A4, Luciferin-PPXE luminescence, 60 min; series mostly up to 57.1 µM
In short: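 Human CYP3A4 dealkylates Luciferin-PPXE to luciferin, which luciferase detection converts to light. Substrate was at its KM (25uM), buffer 200mM KPO4, reaction 60 min at RT.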

[14] = molecular target: Cytochrome P450 3A4 (Homo sapiens) (UniProt P08684); assay: qHTS Assay for Inhibitors and Substrates of Cytochrome P450 3A4 (AID 884; active means well fitted curve in the direction sought with a large enough effect; an effect the other way counts as inactive or inconclusive; further: potency means the concentration at half of the fitted maximal effect; nearly all actives have a fitted effect of over 50% in size); conditions: recombinant CYP3A4, Luciferin-PPXE luminescence; series mostly up to 57.1 µM
In short: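 Luminescent readout of luciferin produced by CYP3A4 (20 nM) dealkylation of Luciferin-PPXE, 25 uM (its KM). NADPH-driven reaction ran 60 min at RT after 10 min compound preincubation; data scaled to 57 uM ketoconazole as 100% inhibition.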

[15] = molecular target: Cytochrome P450 2C19 (Homo sapiens) (UniProt P33261); assay: qHTS Assay for Inhibitors and Substrates of Cytochrome P450 2C19 (AID 899; active means well fitted curve in the direction sought with a large enough effect; an effect the other way counts as inactive or inconclusive; further: potency means the concentration at half of the fitted maximal effect; nearly all actives have a fitted effect of over 60% in size); conditions: recombinant CYP2C19, luciferin-H EGE luminescence; series mostly up to 57.1 µM
In short: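 5nM enzyme + 10uM Luciferin-H EGE (=KM), 50mM KPO4; cpd pin-transferred, 10 min 37C; NADPH regen, 60 min 37C; stopped w/ luciferin detection reagent, 20 min; luminescence. Normalized to 57uM ketoconazole (AC100).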

[16] = measured here: cell count channel max response
[17] = measured here: lipid channel max response

Chain of Lysosomal acid glucosylceramidase (Homo sapiens) (P04062 whole entry, looked up): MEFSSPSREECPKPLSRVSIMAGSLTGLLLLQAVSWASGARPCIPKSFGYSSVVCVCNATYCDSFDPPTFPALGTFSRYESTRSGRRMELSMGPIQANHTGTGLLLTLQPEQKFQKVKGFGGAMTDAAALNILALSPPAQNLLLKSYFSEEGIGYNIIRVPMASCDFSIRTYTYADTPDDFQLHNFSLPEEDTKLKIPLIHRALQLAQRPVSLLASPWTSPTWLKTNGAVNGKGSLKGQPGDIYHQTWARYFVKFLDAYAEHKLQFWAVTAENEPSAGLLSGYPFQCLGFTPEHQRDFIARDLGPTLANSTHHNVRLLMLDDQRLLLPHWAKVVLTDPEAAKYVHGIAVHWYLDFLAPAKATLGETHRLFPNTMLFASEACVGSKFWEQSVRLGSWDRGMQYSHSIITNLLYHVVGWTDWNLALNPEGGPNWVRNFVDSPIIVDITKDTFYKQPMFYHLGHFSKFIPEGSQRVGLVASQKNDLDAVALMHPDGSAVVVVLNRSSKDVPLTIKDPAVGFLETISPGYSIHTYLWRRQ
Chain of 3',5'-cyclic-AMP phosphodiesterase 4B (Homo sapiens) (Q07343 whole entry, looked up): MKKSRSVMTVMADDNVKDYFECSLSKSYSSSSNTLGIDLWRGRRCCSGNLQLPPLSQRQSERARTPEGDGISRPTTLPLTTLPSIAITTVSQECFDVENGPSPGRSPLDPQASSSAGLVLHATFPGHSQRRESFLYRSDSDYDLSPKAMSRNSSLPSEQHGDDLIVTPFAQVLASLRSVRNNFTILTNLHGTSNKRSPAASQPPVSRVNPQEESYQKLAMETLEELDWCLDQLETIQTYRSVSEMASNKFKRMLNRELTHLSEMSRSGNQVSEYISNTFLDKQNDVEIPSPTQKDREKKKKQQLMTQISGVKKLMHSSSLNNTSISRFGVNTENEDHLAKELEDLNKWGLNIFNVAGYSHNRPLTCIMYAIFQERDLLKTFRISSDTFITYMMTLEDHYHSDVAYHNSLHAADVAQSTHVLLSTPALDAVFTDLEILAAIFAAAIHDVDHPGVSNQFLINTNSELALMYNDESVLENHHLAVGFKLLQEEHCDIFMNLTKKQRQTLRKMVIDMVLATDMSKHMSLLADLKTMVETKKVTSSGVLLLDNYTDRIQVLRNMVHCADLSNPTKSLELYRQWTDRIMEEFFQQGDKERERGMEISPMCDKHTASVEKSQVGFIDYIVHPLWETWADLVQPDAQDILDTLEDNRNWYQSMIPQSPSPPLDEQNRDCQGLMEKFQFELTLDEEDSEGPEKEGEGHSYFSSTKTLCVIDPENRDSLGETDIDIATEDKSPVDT
Chain of Cytochrome P450 1A2 (Homo sapiens) (P05177 whole entry, looked up): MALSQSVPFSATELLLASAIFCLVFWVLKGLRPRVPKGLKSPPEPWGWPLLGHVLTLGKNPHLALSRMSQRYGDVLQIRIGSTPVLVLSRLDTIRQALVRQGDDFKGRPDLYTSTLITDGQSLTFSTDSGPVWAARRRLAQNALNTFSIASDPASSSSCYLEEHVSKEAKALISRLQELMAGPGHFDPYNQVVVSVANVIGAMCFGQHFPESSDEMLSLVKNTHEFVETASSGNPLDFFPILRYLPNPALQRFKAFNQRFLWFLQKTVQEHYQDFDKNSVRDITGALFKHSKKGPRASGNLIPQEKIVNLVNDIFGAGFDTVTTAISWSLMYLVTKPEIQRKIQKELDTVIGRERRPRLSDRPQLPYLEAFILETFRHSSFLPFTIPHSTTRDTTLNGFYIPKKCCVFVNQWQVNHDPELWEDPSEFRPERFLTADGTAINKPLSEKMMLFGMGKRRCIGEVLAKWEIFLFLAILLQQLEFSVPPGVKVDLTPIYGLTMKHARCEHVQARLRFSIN
Chain of Cytochrome P450 2D6 (Homo sapiens) (P10635 whole entry, looked up): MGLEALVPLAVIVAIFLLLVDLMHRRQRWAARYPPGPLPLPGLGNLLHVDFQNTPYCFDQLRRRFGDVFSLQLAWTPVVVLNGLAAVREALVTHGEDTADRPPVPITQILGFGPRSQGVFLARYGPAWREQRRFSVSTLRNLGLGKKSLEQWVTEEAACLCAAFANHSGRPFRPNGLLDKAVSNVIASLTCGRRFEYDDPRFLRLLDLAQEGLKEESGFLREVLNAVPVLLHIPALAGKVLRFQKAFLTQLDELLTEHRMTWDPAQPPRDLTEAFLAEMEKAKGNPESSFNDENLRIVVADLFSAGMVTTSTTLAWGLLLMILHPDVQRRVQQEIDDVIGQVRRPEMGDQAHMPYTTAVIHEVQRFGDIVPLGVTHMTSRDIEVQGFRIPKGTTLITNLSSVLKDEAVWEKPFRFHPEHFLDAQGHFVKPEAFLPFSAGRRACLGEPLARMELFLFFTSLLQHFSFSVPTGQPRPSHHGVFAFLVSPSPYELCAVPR
Chain of Glucocorticoid receptor (Homo sapiens) (P04150 whole entry, looked up, the tested form may be a part): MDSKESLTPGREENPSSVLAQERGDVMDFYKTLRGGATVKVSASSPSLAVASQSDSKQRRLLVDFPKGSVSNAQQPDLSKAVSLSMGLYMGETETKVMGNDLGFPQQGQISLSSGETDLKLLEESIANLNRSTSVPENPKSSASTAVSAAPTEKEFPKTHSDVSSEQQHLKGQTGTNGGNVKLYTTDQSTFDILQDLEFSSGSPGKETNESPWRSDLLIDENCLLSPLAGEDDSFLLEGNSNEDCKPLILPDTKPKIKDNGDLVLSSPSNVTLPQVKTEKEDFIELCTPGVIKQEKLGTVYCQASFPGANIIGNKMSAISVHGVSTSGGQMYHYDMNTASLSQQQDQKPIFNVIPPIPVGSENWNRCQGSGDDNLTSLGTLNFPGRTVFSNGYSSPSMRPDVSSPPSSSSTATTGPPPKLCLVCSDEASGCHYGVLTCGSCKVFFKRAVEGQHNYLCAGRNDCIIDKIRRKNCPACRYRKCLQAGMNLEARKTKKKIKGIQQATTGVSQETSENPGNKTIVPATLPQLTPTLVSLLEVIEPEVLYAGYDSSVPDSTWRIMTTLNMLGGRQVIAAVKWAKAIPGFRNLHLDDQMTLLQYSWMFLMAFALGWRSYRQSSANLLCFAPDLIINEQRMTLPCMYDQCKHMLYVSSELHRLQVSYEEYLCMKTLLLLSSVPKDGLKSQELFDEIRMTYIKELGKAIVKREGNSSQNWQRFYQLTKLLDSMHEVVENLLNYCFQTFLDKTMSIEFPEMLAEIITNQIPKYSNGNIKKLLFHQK
Chain of Cytochrome P450 3A4 (Homo sapiens) (P08684 whole entry, looked up): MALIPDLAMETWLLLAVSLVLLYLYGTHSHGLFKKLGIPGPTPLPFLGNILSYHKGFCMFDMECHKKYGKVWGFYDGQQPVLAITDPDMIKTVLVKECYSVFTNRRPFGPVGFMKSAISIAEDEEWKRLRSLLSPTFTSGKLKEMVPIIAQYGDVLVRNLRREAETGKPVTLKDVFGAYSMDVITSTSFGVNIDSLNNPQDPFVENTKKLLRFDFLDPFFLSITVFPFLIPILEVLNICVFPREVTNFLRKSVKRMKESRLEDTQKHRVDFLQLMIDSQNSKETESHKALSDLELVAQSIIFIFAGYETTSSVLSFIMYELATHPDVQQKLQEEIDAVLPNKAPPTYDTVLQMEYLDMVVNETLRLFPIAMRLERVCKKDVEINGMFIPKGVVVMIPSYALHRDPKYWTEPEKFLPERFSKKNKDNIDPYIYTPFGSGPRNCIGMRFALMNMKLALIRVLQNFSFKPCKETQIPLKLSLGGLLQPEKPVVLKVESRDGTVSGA
Chain of Cytochrome P450 2C19 (Homo sapiens) (P33261 whole entry, looked up): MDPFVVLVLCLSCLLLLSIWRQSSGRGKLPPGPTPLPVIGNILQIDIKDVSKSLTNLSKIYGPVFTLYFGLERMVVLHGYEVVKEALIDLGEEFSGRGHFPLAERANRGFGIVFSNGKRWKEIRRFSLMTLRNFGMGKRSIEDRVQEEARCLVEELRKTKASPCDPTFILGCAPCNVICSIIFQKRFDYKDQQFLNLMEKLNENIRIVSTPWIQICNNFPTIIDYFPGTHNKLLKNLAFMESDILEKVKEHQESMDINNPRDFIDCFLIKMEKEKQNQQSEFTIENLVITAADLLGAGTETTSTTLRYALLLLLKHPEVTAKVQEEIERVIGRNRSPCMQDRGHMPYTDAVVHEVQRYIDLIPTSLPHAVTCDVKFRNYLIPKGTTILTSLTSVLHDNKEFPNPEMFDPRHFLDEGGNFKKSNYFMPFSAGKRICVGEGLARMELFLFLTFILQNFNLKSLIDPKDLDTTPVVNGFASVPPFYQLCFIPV

Question: Which Potency [1] does the source give for `COCC(=O)N1CCC[C@@]2(CCN(Cc3ccccc3OC)C2)C1` here?
Answer: The Potency was > 11.4 µM (inactive).

Question: And the activity change, negative = inhibition [2]?
Answer: Its activity change, negative = inhibition is -5.37% (inactive).

Question: And the Potency [3]?
Answer: The Potency was “inactive”.

Question: And the activity change, negative = inhibition [4]?
Answer: Its activity change, negative = inhibition is 7.38% (inactive).

Question: What about the activity, negative = inhibition [5] of the same compound?
Answer: Its activity, negative = inhibition is -1.88% (inactive).

Question: What about the Potency [6] of the same compound?
Answer: Its Potency is > 46 µM (inactive).

Question: And the outcome [7]?
Answer: Its outcome is “inactive”.

Question: And the Potency [8]?
Answer: The Potency was “inactive”.

Question: What about the Potency [9] of the same compound?
Answer: The Potency was 6.31 µM (active).

Question: And the activation [10]?
Answer: Its activation is -5.2% (inactive).

Question: And the activity change, negative = inhibition [11]?
Answer: The activity change, negative = inhibition was 3.26% (inactive).

Question: What about the max response [11, 16] of the same compound?
Answer: The max response was 0.0589%.

Question: What about the max response [11, 17] of the same compound?
Answer: The max response was 5.61%.

Question: What about the Potency [12] of the same compound?
Answer: Its Potency is “inactive”.

Question: Which results are given for `COc1ccccc1CN1CC[C@@]2(CCCN(C(=O)c3cccn3C)C2)C1`?
Answer: Potency [1]: > 11.4 µM (inactive); activity change, negative = inhibition [2]: -17% (inactive); Potency [3]: inactive; activity change, negative = inhibition [4]: -9.11% (inactive); activity, negative = inhibition [5]: -10.5% (inactive); Potency [6]: > 46 µM (inactive); outcome [7]: inactive; Potency [8]: inactive; Potency [13]: inactive; Potency [9]: 0.316 µM (active); activity change, negative = inhibition [11]: 3.67% (inactive); max response [11, 16]: 9.96%; max response [11, 17]: 13.2%; Potency [12]: inactive

Question: What does the source list for `COc1ccccc1CN1CCCC2(CCN(S(C)(=O)=O)CC2)C1`?
Answer: Potency [1]: > 11.4 µM (inactive); activity change, negative = inhibition [2]: -4.49% (inactive); Potency [3]: inactive; activity change, negative = inhibition [4]: -28.3% (inactive); activity, negative = inhibition [5]: 6.82% (inactive); Potency [6]: > 46 µM (inactive); outcome [7]: inactive; Potency [8]: inactive; Potency [9]: 0.0631 µM (active); activity change, negative = inhibition [11]: 2.11% (inactive); max response [11, 16]: -15.8%; max response [11, 17]: -12.2%; Potency [12]: inactive

Question: With `O=S(=O)(c1ccccc1)N1CCC[C@@]2(CCN(c3ccccc3)C2)C1` as the compound, how does the Potency [1] read?
Answer: Its Potency is > 11.4 µM (inactive).

Question: What about the activity change, negative = inhibition [2] of the same compound?
Answer: The activity change, negative = inhibition was -10.1% (inactive).

Question: And the Potency [3]?
Answer: Its Potency is 3.98 µM (active).

Question: What about the activity change, negative = inhibition [4] of the same compound?
Answer: The activity change, negative = inhibition was -13.8% (inactive).

Question: What about the activity, negative = inhibition [5] of the same compound?
Answer: Its activity, negative = inhibition is -4.22% (inactive).

Question: What about the Potency [6] of the same compound?
Answer: Its Potency is > 46 µM (inactive).

Question: What about the Potency [14] of the same compound?
Answer: Its Potency is 5.01 µM (active).

Question: And the Potency [13]?
Answer: Its Potency is “inactive”.

Question: And the Potency [15]?
Answer: The Potency was 0.316 µM (active).

Question: And the activity change, negative = inhibition [11]?
Answer: Its activity change, negative = inhibition is -16% (inactive).

Question: What about the max response [11, 16] of the same compound?
Answer: Its max response is 5.79%.

Question: And the max response [11, 17]?
Answer: Its max response is -9.53%.

Question: What about the Potency [12] of the same compound?
Answer: The Potency was “inactive”.
